# Test results from the supplement of paper PMC5919970.
# Structures can show the parent of a compound that is named as a salt. Whole data set: some 2,000 compounds, median “fractional viability relative to vehicle” near 0.91, cut for the lowest 2% near 0.045. For the sample, the lowest values were picked, then their nearest neighbours and some compounds at random.
# Test system: TYKNU
# Experiment: fractional viability relative to vehicle; TYKNU is a high-grade serous ovarian cancer line; higher = less growth inhibition
# Conditions: 72 h
# Outline: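 Drug treatment lasted 72 h, with cells grown at 37 °C in 5% CO2 in RPMI 1640 supplemented with 10% FBS. Beforehand, TYKNU control cells or their lentiCRISPRv2 knockout derivatives had been seeded at 500 cells per well into drug-stamped 384-well plates carrying a ~2100-compound library at 2 or 10 μM, in duplicate. Viability came from Cell Titer Glo luminescence, with averaged duplicate treatment wells normalised to duplicate control wells in the same plate position.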
# [1] = 2uM, genotype: DNM1L knockout (sgDNM1L #1)
# [2] = 2uM, genotype: sgCTRLA1 (non-targeting control)
# [3] = 10uM, genotype: DNM1L knockout (sgDNM1L #1)
# [4] = 10uM, genotype: sgCTRLA1 (non-targeting control)
SMILES,fractional viability [1],fractional viability [2],fractional viability [3],fractional viability [4]
O=C(O)c1cc2cccc([N+](=O)[O-])c2[nH]1,0.859,1.09,0.957,0.802
CCCCNc1ncc2c(-c3ccc(CN4CCN(C)CC4)cc3)cn([C@H]3CC[C@H](O)CC3)c2n1,0.322,0.41,0.0773,0.0599
C=CCc1cccc(/C=N/NC(=O)CN2CCN(Cc3ccccc3)CC2)c1O,0.604,0.671,0.277,0.27
Cc1[nH]nc2ccc(-c3cncc(OC[C@@H](N)Cc4ccccc4)c3)cc12,0.23,0.212,0.137,0.0399
CC[C@H]1OC(=O)C[C@@H](O)[C@H](C)[C@@H](O[C@@H]2O[C@H](C)[C@@H](O)[C@H](N(C)C)[C@H]2O)[C@@H](CCN2C[C@H](C)C[C@H](C)C2)C[C@@H](C)C(=O)/C=C/C(C)=C/[C@@H]1CO[C@@H]1O[C@H](C)[C@@H](O)[C@@H](OC)[C@H]1OC [Tilmicosin],2.22,1.13,1.49,1.11
CC(/C=C1\SC(=S)N(CC(=O)O)C1=O)=C\c1ccccc1 [Epalrestat],0.92,1.11,0.89,1.03
CCOC(=O)[C@H]1O[C@@H]1C(=O)N[C@@H](CC(C)C)C(=O)NCCC(C)C [Aloxistatin],0.853,0.91,0.817,0.78
Cc1c[nH]c(/C=C2\C(=O)Nc3ccccc32)c1CCC(=O)O,0.91,0.936,0.874,0.784
CC(C)(Cc1ccc2ccccc2c1)NC[C@@H](O)COc1cccc(Cl)c1C#N,0.854,1.1,0.585,0.0354
CC(C)(C)NCC(O)COc1cccc2c1CCC(=O)N2 (centres undefined) [Carteolol HCl],0.876,1.16,0.838,1.14
CC(C)NCC(O)COc1cccc2ccccc12 (centres undefined) [Propranolol HCl],0.866,1.12,0.82,1.1
NCc1c[nH]c(=S)n1[C@H]1CCc2c(F)cc(F)cc2C1 [Nepicastat (SYN-117) HCl],0.973,1.11,0.953,0.993
NC1=N[C@@](c2cccc(-c3cncnc3)c2)(c2ccnc(C(F)F)c2)c2cccc(F)c21,0.851,1.01,0.765,0.736
CCCc1cc2c(N3CCN(C4=NCC(C)(C)S4)CC3)ncnc2s1 [MI-2 (Menin-MLL Inhibitor)],0.919,0.869,0.747,0.665
CCOC(=O)c1cnc2ccc(-c3cncc(NS(=O)(=O)c4ccccc4)c3)cn12,0.176,0.171,0.183,0.108
O=C(c1ccccc1)c1ccc2nc(NC(=O)c3csc(C4CCN(c5ncnc6ccsc56)CC4)n3)[nH]c2c1,0.749,1.15,0.481,0.328
CC(C)OC(=O)C1=CN(C(=O)c2ccc(F)c(F)c2)CC(C)(C)c2c1[nH]c1ccccc21,0.991,1.05,0.865,0.965
CCc1cccc(CC)c1NC(=O)N1Cc2[nH]nc(NC(=O)c3ccc(N4CCN(C)CC4)cc3)c2C1,0.538,0.711,0.359,0.462
CN1CCN(c2ccc(C(=O)Nc3n[nH]c4ccc(Cc5cc(F)cc(F)c5)cc34)c(NC3CCOCC3)c2)CC1 [Entrectinib (RXDX-101)],0.597,0.771,0.0511,0.0303

SMILES,fractional viability [1],fractional viability [2],fractional viability [3],fractional viability [4]
CO[C@@H](C(=O)N1Cc2[nH]nc(NC(=O)c3ccc(N4CCN(C)CC4)cc3)c2C1)c1ccccc1,0.503,0.521,0.486,0.427
OCc1ccc(O[C@@H]2O[C@H](CO)[C@@H](O)[C@H](O)[C@H]2O)cc1 [Gastrodin],0.926,1.16,0.853,1.06
COc1ccc(-c2nc3cc(C4=NNC(=O)CC4C)ccc3[nH]2)cc1 (centres undefined) [Pimobendan],1.1,1.05,0.55,0.472
CN1C(C(=O)Nc2ccccn2)=C(O)c2sc(Cl)cc2S1(=O)=O [Lornoxicam],1.04,1.22,0.894,0.996
Cc1cc(N2CCOCC2)cc2[nH]c(-c3c(NC[C@@H](O)c4cccc(Cl)c4)cc[nH]c3=O)nc12,0.488,0.845,0.35,0.472
C=C1C(=O)O[C@@H]2/C=C(\C)CC/C=C(\C)CC[C@@H]12 [Costunolide],0.946,1.05,0.226,0.249
C=C1C(=O)O[C@H]2[C@H]1CC/C(C)=C/CC[C@@]1(C)O[C@@H]21 [(-)-Parthenolide],0.336,0.595,0.0299,0.0264
CN(C)CCc1c[nH]c2ccc(CS(=O)(=O)N3CCCC3)cc12 [Almotriptan Malate],1.02,1.18,0.947,1.02
CC(C)(O)CC[C@@H](O)[C@](C)(O)[C@H]1CC[C@@]2(O)C3=CC(=O)[C@@H]4C[C@@H](O)[C@@H](O)C[C@]4(C)[C@H]3CC[C@]12C [20-Hydroxyecdysone],1.04,1.1,0.84,1.02
COC(=O)c1ccc2c(c1)[nH]c1ncnc(NCCCN3CCCCC3)c12,0.884,1.05,0.929,0.811
COc1cc2nc(N3CCCN(C)CC3)nc(NC3CCN(Cc4ccccc4)CC3)c2cc1OC,0.474,0.548,0.0331,0.0181
COc1cc2nc(N3CCN(C(=O)C4COc5ccccc5O4)CC3)nc(N)c2cc1OC (centres undefined) [Doxazosin Mesylate],1.18,1.11,1.07,0.931
COc1cc2nc(N3CCN(C(=O)C4CCCO4)CC3)nc(N)c2cc1OC (centres undefined) [Terazosin HCl],1.17,1.16,1.07,0.97
COc1cc(OC)c(C(=O)CCCN2CCCC2)c(OC)c1 [Buflomedil HCl],0.912,1.1,0.825,1.03
COc1cc2nc(N3CCCC3)nc(NCCCCCN3CCCC3)c2cc1OC,0.426,0.543,0.0312,0.0156
COc1cc(Nc2c(C#N)cnc3cc(OCCCN4CCN(C)CC4)c(OC)cc23)c(Cl)cc1Cl [Bosutinib (SKI-606)],0.41,0.574,0.138,0.111
COc1cc2c(NC3CCN(CC4CCCCC4)CC3)nc(N3CCCN(C(C)C)CC3)nc2cc1OCCCN1CCCCC1,0.657,0.723,0.0227,0.00884
c1coc(CNc2ncnc3[nH]cnc23)c1 [Kinetin],1.01,1.01,0.361,0.431
Cc1nn(C)c2c1C(c1ccc(C(F)(F)F)cc1)C(C#N)=C(N)O2 (centres undefined),0.924,1.08,0.886,0.86

SMILES,fractional viability [1],fractional viability [2],fractional viability [3],fractional viability [4]
OC(CN1CCN(c2cccc(Cl)c2)CC1)C(c1ccccc1)c1ccccc1 (centres undefined),0.96,1.02,0.831,1.05
Cc1cc(C(O)=C2C(=O)C(=O)N(CCCN3CCOCC3)C2c2ccncc2)ccc1OCc1ccccc1 (centres undefined),0.77,0.984,0.802,0.726
NC(=O)C(c1ccccc1)(c1ccccc1)[C@@H]1CCN(CCc2ccc3c(c2)CCO3)C1 [Darifenacin HBr],0.951,1.21,0.794,0.953
C=C[C@]1(C)C[C@@H](OC(=O)CSC(C)(C)CNC(=O)[C@H](N)C(C)C)[C@]2(C)[C@H](C)CC[C@]3(CCC(=O)[C@H]32)[C@@H](C)[C@@H]1O [Valnemulin HCl],0.403,0.236,0.385,0.238
COc1ccc(C(=O)CC2(O)C(=O)Nc3c(Cl)ccc(Cl)c32)cc1 (centres undefined),0.264,0.243,0.175,0.186
Cc1ccc(NC(=O)c2ccc(CN3CCN(C)CC3)cc2)cc1Nc1nc(-c2cccnc2)cs1 [Masitinib (AB1010)],1.29,1.09,0.779,0.775
Cc1ccc(C(=O)Nc2ccc(CN3CCN(C)CC3)c(C(F)(F)F)c2)cc1C#Cc1cnc2[nH]ncc2c1,0.214,0.169,0.0362,0.0116
Cc1ccc(NC(=O)c2ccc(CN3CCN(C)CC3)cc2)cc1Nc1nccc(-c2cccnc2)n1 [Imatinib Mesylate (STI571)],1.08,1.12,0.599,0.612
Cc1ccc(NC(=O)c2ccc(CN3CC[C@H](N(C)C)C3)c(C(F)(F)F)c2)cc1Nc1nccc(-c2cncnc2)n1 [Bafetinib (INNO-406)],0.684,0.569,0.0871,0.0998
Cc1ccc(C(=O)Nc2ccc(CN3CCN(C)CC3)c(C(F)(F)F)c2)cc1C#Cc1cnc2cccnn12,0.227,0.185,0.0344,0.0177
CCN1CCN(Cc2ccc(C(=O)Nc3ccc(C)c(Oc4ccc5c(c4)CC(=O)N5)c3)cc2C(F)(F)F)CC1,0.704,0.758,0.477,0.756
Cc1ccc(NC(=O)c2ccc(CN3CCN(C)CC3)cc2)cc1Nc1nccc(-c2cccnc2)n1 [Imatinib (STI571)],1.18,1.1,0.839,0.867
CC(C)n1nc(-c2ccc3oc(N)nc3c2)c2c(N)ncnc21,0.194,0.191,0.181,0.171
Cc1nc(N(C)C(=O)Cc2ccc(-c3ccccn3)cc2)sc1S(N)(=O)=O [Pritelivir (BAY 57-1293)],0.897,0.947,0.855,0.818
COc1cccc(C=NCCN=Cc2cccc(OC)c2[O-])c1[O-].[Cl-].[Mn+3],0.805,0.978,0.756,0.897
Cc1nc2ccc(-n3ncc(C(=O)c4cc5ccccc5[nH]4)c3N)cc2[nH]1,0.935,0.923,0.958,0.819
Cc1ccc(NC(=O)C2(c3ccc4c(c3)OC(F)(F)O4)CC2)nc1-c1cccc(C(=O)O)c1 [VX-809 (Lumacaftor)],0.94,1.12,0.933,1.06
CCO[C@@H]1OC(=O)C[C@@H]1NC(=O)[C@@H]1CCCN1C(=O)[C@@H](NC(=O)c1ccc(N)c(Cl)c1)C(C)(C)C,0.968,1.18,0.898,1.09
